Source: PubChem BioAssay
Rows were chosen to be rich in hits. Some 2.4% of all compounds tested hit in one or more screens of this group.
Pf Dd2 growth – P. falciparum Dd2 growth inhibitors, primary screen, SYBR Green fluorescence, single dose replicates; 72 h; hits give low values; activity change, % at 10 µM; 94,000 tested, 2.3% active; in the data active = activity change below about -80%
C diff growth – C. difficile growth inhibitors, primary screen, HTS | Clostridium difficile clinical isolate growth, OD600, 24 h; hits give low values | growth activity, negative = inhibition, % at 16 µg/mL (by protocol) | 86,000 tested, 0.25% active;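 active = mean growth activity at or below -80% and every replicate also at or below -80%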;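 also: 0% = DMSO wells and -100% = levofloxacin 16 µg/mL wells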
* marks the source's active call; other numbers are inactive results; ? = inconclusive; . = not tested or not shown; ! = not confirmed by another sample.

SMILES	Pf Dd2 growth	C diff growth
O=C(O)C[C@@H]1C[C@H]2c3cc(NS(=O)(=O)c4ccccc4)ccc3O[C@H]2[C@@H](CO)O1	11	1
C[C@H]1CCCCO[C@@H](CN(C)S(=O)(=O)c2ccc(F)cc2)[C@@H](C)CN([C@@H](C)CO)C(=O)c2cc(NC(=O)Nc3cccc4ccccc34)ccc2O1	-48	2
O=C(c1cccc(F)c1)N1CC(=O)N2[C@@H](CO)[C@H](c3ccc(-c4cccnc4)cc3)[C@@H]2C1	17	0
Cc1ccc(S(=O)(=O)N(C)C[C@@H]2OCCCC[C@@H](C)Oc3ccc(NC(=O)Nc4ccccc4)cc3C(=O)N([C@@H](C)CO)C[C@@H]2C)cc1	-91*	21
C[C@@H]1CN([C@H](C)CO)C(=O)c2cc(NC(=O)Nc3ccccc3)ccc2O[C@@H]1CN(C)Cc1ccc(C(=O)Nc2ccccc2N)cc1	-85*	3
COc1ccc(S(=O)(=O)Nc2ccc3c(c2)C(=O)N([C@H](C)CO)C[C@H](C)[C@@H](CN(C)S(=O)(=O)c2ccc(Cl)cc2)OCCCC[C@H](C)O3)cc1	-64	5
C[C@@H]1CN([C@H](C)CO)C(=O)c2cc(C#Cc3ccccc3)cnc2O[C@H]1CN(C)C(=O)C1CC1	-42	-9
O=C(C1CCC1)N1CC[C@@H]2[C@@H](CO)Nc3ccc(-c4cccc(F)c4)cc3[C@@H]21	27	-10
CCCN(C)C[C@@H]1OCCCC[C@@H](C)Oc2ccc(NC(=O)NC(C)C)cc2C(=O)N([C@@H](C)CO)C[C@@H]1C	-54	13
OC[C@@H]1[C@@H](c2ccccc2)C2(CN(Cc3ccc4c(c3)OCO4)C2)N1Cc1ccccc1	-93*	20
Cc1noc(C)c1S(=O)(=O)N(C)C[C@H]1OCCCC[C@H](C)Oc2ccc(NC(=O)c3ccccc3)cc2C(=O)N([C@H](C)CO)C[C@@H]1C	-31	12
Cc1ccc(S(=O)(=O)N(C)C[C@H]2OCCCC[C@@H](C)Oc3ccc(NC(=O)Nc4ccc5c(c4)OCO5)cc3C(=O)N([C@@H](C)CO)C[C@H]2C)cc1	-70	.
Cc1ccc(S(=O)(=O)N(C)C[C@H]2Oc3cc(C#Cc4ccncc4)ccc3S(=O)(=O)N([C@H](C)CO)C[C@@H]2C)cc1	-81*	2
N#Cc1cccc(-c2ccc(C3[C@@H]4CN(C(=O)C5CCOCC5)C[C@H]3N4)cc2)c1 (stereo partly drawn)	-47	-1
C[C@H]1CN([C@@H](C)CO)S(=O)(=O)c2ccc(-c3ccc(F)cc3)cc2O[C@@H]1CN(C)C(=O)C1CC1	-20	-7
C[C@@H]1CN([C@H](C)CO)C(=O)c2cc(NC(=O)Nc3cccc4ccccc34)ccc2O[C@@H](C)CCCCO[C@@H]1CN(C)S(=O)(=O)c1ccc(F)cc1	-87*	-1
COc1ccc2c3c([nH]c2c1)[C@H](CO)N(Cc1cccc(F)c1)CC31CCN(C(C)=O)CC1	-83*	4
N#Cc1ccc(-c2ccc(C3[C@@H]4CN(C(=O)Nc5ccc(C(F)(F)F)cc5)C[C@H]3N4)cc2)cc1 (stereo partly drawn)	?	-96*!
COc1ccc2c3c([nH]c2c1)[C@@H](CO)N(Cc1ccccc1)CC31CCN(S(=O)(=O)c2ccc(C)cc2)CC1	-57	1
COc1ccc(NC(=O)N(C)C[C@H]2Oc3c(NC(=O)Nc4ccc5c(c4)OCO5)cccc3C(=O)N([C@@H](C)CO)C[C@H]2C)cc1	-86*	5
C[C@@H]1CN([C@@H](C)CO)S(=O)(=O)c2ccc(-c3cncnc3)cc2O[C@@H]1CN(C)C(=O)C1CCC1	19	4
OC[C@@H]1Nc2ccc(C#Cc3cccc(F)c3)cc2[C@H]2NCC[C@@H]12	-88*	-13
C[C@@H]1CN([C@@H](C)CO)C(=O)c2cc(NC(=O)Nc3cccc4ccccc34)ccc2O[C@@H](C)CCCCO[C@@H]1CN(C)S(=O)(=O)c1ccc(F)cc1	-83*	0
C[C@@H]1CN([C@@H](C)CO)C(=O)Cc2cc(NC(=O)Nc3ccc4c(c3)OCO4)ccc2O[C@@H]1CN(C)CC1CC1	-88*	-3
CC(C)NC(=O)N(C)C[C@H]1Oc2ncc(C#Cc3ccccc3F)cc2C(=O)N([C@H](C)CO)C[C@H]1C	-55	0
SMILES	Pf Dd2 growth	C diff growth
COc1ccc(CN(C)C[C@H]2OCCCC[C@@H](C)Oc3ccc(NC(=O)CCCCCC(=O)Nc4ccccc4N)cc3C(=O)N([C@H](C)CO)C[C@@H]2C)cc1	-83*	5
COc1ccc(S(=O)(=O)N(C)C[C@@H]2OCCCC[C@@H](C)Oc3ccc(NC(=O)Nc4ccccc4)cc3C(=O)N([C@@H](C)CO)C[C@@H]2C)cc1	-83*	-1
O=S(=O)(c1cccc(F)c1)N1[C@@H]2CNC[C@H]1C2c1ccc(-c2cccc(F)c2)cc1 (stereo partly drawn)	5	46
COc1ccc(NC(=O)Nc2ccc3c(c2)C(=O)N([C@H](C)CO)C[C@@H](C)[C@H](CN(C)CC2CC2)OCCCC[C@H](C)O3)cc1	14	1
COc1cccc(S(=O)(=O)Nc2ccc3c(c2)[C@H]2C[C@H](CC(=O)NCc4ccccc4F)O[C@H](CO)[C@H]2O3)c1	-44	2
C[C@@H]1CN([C@H](C)CO)C(=O)c2cc(NC(=O)CCC(F)(F)F)ccc2O[C@H]1CN(C)C(=O)NC1CCCCC1	-87*	-4
COc1cccc(CN2CC3(CN(C)C3)c3c(n(C)c4cc(OC)ccc34)[C@@H]2CO)c1	-27	20
COc1ccc2c3c(n(C)c2c1)[C@H](CO)N(CC1CCCC1)CC31CCN(Cc2nccs2)CC1	-71	5
COc1cccc(S(=O)(=O)Nc2ccc3c(c2)[C@@H]2C[C@H](CC(=O)NCc4ccc(Cl)cc4)O[C@H](CO)[C@@H]2O3)c1	-50	.
CNC[C@@H]1OCCCC[C@@H](C)Oc2ccc(NC(=O)Nc3c(C)noc3C)cc2C(=O)N([C@H](C)CO)C[C@H]1C	21	-7
C[C@H]1CN([C@@H](C)CO)C(=O)c2cc(NC(=O)Nc3ccc(C(F)(F)F)cc3)ccc2O[C@H]1CN(C)Cc1ccc(C(=O)Nc2ccccc2N)cc1	-64	25
COc1ccc2c3c([nH]c2c1)[C@@H](CO)N(Cc1ccccc1)CC31CN(C(C)=O)C1	-56	-1
COc1ccc2c3c(n(C)c2c1)[C@@H](CO)N(C(=O)c1ccccc1)CC31CCN(C(=O)c2ccccc2)CC1	-87*	-4
Cc1ccc(S(=O)(=O)N(C)C[C@H]2OCCCC[C@H](C)Oc3ccc(NC(=O)Nc4ccc5c(c4)OCO5)cc3C(=O)N([C@H](C)CO)C[C@@H]2C)cc1	-25	.
O=C(c1cnccn1)N1CC(=O)N2[C@H](CO)[C@@H](c3ccc(C#CCc4ccccc4)cc3)[C@H]2C1	-51	-7
C[C@H](CO)N1C[C@H](C)[C@H](CN(C)C(=O)c2ccc3c(c2)OCO3)Oc2ncc(C#Cc3ccccc3F)cc2C1=O	-73	1
C[C@@H]1CN([C@H](C)CO)C(=O)Cc2cc(NS(=O)(=O)c3ccc(F)cc3)ccc2O[C@@H]1CN(C)S(=O)(=O)c1cn(C)cn1	26	-7
